Of roughly 7,900 targets only a part is listed; those with a hit were picked by preference. About 0.6% of all pairs of compound and target were hits.
How the values were obtained:
Test in all cases: log2 fold change, soluble protein after heating vs DMSO (PISA); higher = thermal stabilisation; K562 cells, 10 uM, 30 min; active = over 0.2 and 3.5 SD of the protein, either way, in both replicates (recomputed)
[1] = compound: CS(=O)(=O)c1ccc(-c2cnc(N)c(C(=O)Nc3ccccc3)n2)cc1
How it was run: (§1)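 Soluble protein was quantified by TMTpro 16plex LC-MS/MS after channel sums were equalised. It was obtained as the supernatant after 21,000xg for 90 min from pooled aliquots of K562 cells (2×10^6 cells/mL, 10 μM compound, 30 min) heated for 3 min across 48°C-58°C and extracted in PBS with 0.5% NP-40 at 4°C. Thermal stability values are relative to control samples and come from duplicates. They are given as log2 fold changes.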

crizotinib = compound: C[C@@H](Oc1cc(-c2cnn(C3CCNCC3)c2)cnc1N)c1c(Cl)ccc(F)c1Cl [crizotinib]
How it was run: as §1

[2] = compound: C[C@@H]1COCCN1C2=NC(=NC(=C2)C3(CC3)S(=O)(=O)C)C4=C5C=CNC5=CC=C4
How it was run: as §1

[3] = compound: C[C@H](C1=CC=C(C=C1)C(=O)NC2=C3C=CNC3=NC=C2)N
How it was run: as §1

duvelisib = compound: C[C@H](Nc1ncnc2nc[nH]c12)c1cc2cccc(Cl)c2c(=O)n1-c1ccccc1 [duvelisib]
How it was run: as §1

gandotinib = compound: Cc1cc(Nc2cc(CN3CCOCC3)c3nc(C)c(Cc4ccc(Cl)cc4F)n3n2)n[nH]1 [gandotinib]
How it was run: as §1

tozasertib = compound: Cc1cc(Nc2cc(N3CCN(C)CC3)nc(Sc3ccc(NC(=O)C4CC4)cc3)n2)n[nH]1 [tozasertib]
How it was run: as §1

[4] = compound: Cc1cc(SCc2sc(-c3ccc(C(F)(F)F)cc3)nc2C)ccc1OCC(=O)O
How it was run: as §1

doramapimod = compound: Cc1ccc(-n2nc(C(C)(C)C)cc2NC(=O)Nc2ccc(OCCN3CCOCC3)c3ccccc23)cc1 [doramapimod]
How it was run: as §1

ispinesib = compound: Cc1ccc(C(=O)N(CCCN)[C@@H](c2nc3cc(Cl)ccc3c(=O)n2Cc2ccccc2)C(C)C)cc1 [ispinesib]
How it was run: as §1

bafetinib = compound: Cc1ccc(NC(=O)c2ccc(CN3CC[C@H](N(C)C)C3)c(C(F)(F)F)c2)cc1Nc1nccc(-c2cncnc2)n1 [bafetinib]
How it was run: as §1

[5] = compound: Cc1cccc(CC(=O)N2CCc3c2ccc(-c2cn(C)c4ncnc(N)c24)c3F)n1
How it was run: as §1

nilotinib = compound: Cc1cn(-c2cc(NC(=O)c3ccc(C)c(Nc4nccc(-c5cccnc5)n4)c3)cc(C(F)(F)F)c2)cn1 [nilotinib]
How it was run: as §1

[6] = compound: Cc1nc(Nc2n[nH]c3c2CN(C(=O)N[C@H](CN(C)C)c2ccccc2)C3(C)C)c2sccc2n1
How it was run: as §1

dasatinib = compound: Cc1nc(Nc2ncc(C(=O)Nc3c(C)cccc3Cl)s2)cc(N2CCN(CCO)CC2)n1 [dasatinib]
How it was run: as §1

[7] = compound: Cc1ncc(-c2ccnc(Nc3ccc(S(C)(=O)=O)cc3)n2)n1C(C)C
How it was run: as §1

[8] = compound: Cn1cc(-c2ccc3c(c2)CCN3C(=O)Cc2cccc(C(F)(F)F)c2)c2c(N)ncnc21
How it was run: as §1

[9] = compound: Cn1cc(-c2ccc3nnc(C(F)(F)c4ccc5ncccc5c4)n3n2)cn1
How it was run: as §1

tipifarnib = compound: Cn1cncc1[C@@](N)(c1ccc(Cl)cc1)c1ccc2c(c1)c(-c1cccc(Cl)c1)cc(=O)n2C [tipifarnib]
How it was run: as §1

mubritinib = compound: FC(F)(F)c1ccc(/C=C/c2nc(COc3ccc(CCCCn4ccnn4)cc3)co2)cc1 [mubritinib]
How it was run: as §1

Measured: log2 fold change

POLR2G (UniProt P62487)
inactive: [1] 0.006 | crizotinib 0.257 | [2] 0.111 | [3] 0.125 | duvelisib 0.087 | gandotinib 0.191 | tozasertib -0.051 | [4] -0.026 | doramapimod -0.016 | ispinesib 0.035 | bafetinib -0.048 | [5] -0.038 | nilotinib 0.012 | [6] 0.188 | dasatinib 0.054 | [7] 0.202 | [8] 0.009 | [9] 0.002 | tipifarnib 0 | mubritinib 0.065

PLCB3 (UniProt Q01970)
Sequence of UniProt Q01970 (Q01970 whole entry, looked up): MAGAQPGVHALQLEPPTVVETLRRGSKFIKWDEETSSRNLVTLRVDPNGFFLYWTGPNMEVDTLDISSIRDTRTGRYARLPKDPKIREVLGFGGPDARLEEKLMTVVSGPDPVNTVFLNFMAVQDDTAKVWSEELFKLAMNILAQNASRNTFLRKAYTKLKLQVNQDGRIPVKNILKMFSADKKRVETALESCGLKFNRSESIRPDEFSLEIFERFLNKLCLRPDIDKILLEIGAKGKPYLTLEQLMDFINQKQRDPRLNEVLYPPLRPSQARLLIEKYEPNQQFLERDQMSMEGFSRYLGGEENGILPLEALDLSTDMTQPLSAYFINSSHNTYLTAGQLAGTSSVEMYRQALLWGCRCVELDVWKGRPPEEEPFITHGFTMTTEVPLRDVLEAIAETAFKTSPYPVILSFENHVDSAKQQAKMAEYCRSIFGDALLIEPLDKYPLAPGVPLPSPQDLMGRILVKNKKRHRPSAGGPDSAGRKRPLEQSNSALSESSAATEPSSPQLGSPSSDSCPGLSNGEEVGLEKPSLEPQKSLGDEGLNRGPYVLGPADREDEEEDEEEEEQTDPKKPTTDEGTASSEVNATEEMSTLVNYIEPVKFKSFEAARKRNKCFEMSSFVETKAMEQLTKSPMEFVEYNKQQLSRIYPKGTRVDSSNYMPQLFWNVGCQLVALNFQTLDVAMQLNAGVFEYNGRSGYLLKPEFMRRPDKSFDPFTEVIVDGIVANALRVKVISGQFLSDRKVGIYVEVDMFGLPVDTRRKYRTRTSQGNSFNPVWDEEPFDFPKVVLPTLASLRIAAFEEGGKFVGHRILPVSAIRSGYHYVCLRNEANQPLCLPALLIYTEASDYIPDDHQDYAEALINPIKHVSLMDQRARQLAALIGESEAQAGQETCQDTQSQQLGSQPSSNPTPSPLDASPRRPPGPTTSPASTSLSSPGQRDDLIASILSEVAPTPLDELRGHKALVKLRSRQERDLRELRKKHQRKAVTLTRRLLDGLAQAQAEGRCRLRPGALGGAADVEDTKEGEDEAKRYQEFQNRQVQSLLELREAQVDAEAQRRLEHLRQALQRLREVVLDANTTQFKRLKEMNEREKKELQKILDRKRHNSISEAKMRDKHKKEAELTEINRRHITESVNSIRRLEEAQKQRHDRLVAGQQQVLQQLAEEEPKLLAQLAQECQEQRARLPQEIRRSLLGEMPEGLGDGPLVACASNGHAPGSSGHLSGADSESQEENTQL
inactive: [1] 0 | crizotinib -0.07 | [2] 0.014 | [3] 0.013 | duvelisib 0.019 | gandotinib 0.031 | tozasertib 0.041 | [4] 0.034 | doramapimod 0.014 | ispinesib -0.078 | bafetinib -0.059 | [5] -0.084 | nilotinib -0.104 | [6] 0.033 | dasatinib -0.092 | [7] -0.006 | [8] -0.006 | [9] 0.061 | tipifarnib -0.039 | mubritinib 0.003

PHKA1 (UniProt P46020)
inactive: [1] -0.036 | crizotinib -0.05 | [2] -0.048 | [3] 0.189 | duvelisib -0.074 | gandotinib -0.015 | tozasertib 0.279 | [4] 0.075 | doramapimod 0.037 | ispinesib -0.07 | bafetinib 0.023 | [5] -0.004 | nilotinib -0.233 | [6] -0.021 | dasatinib -0.303 | [7] 0.023 | [8] 0.027 | [9] -0.092 | tipifarnib 0.083 | mubritinib -0.04

PPP6R1 (UniProt Q9UPN7)
Sequence of UniProt Q9UPN7 (Q9UPN7 whole entry, looked up): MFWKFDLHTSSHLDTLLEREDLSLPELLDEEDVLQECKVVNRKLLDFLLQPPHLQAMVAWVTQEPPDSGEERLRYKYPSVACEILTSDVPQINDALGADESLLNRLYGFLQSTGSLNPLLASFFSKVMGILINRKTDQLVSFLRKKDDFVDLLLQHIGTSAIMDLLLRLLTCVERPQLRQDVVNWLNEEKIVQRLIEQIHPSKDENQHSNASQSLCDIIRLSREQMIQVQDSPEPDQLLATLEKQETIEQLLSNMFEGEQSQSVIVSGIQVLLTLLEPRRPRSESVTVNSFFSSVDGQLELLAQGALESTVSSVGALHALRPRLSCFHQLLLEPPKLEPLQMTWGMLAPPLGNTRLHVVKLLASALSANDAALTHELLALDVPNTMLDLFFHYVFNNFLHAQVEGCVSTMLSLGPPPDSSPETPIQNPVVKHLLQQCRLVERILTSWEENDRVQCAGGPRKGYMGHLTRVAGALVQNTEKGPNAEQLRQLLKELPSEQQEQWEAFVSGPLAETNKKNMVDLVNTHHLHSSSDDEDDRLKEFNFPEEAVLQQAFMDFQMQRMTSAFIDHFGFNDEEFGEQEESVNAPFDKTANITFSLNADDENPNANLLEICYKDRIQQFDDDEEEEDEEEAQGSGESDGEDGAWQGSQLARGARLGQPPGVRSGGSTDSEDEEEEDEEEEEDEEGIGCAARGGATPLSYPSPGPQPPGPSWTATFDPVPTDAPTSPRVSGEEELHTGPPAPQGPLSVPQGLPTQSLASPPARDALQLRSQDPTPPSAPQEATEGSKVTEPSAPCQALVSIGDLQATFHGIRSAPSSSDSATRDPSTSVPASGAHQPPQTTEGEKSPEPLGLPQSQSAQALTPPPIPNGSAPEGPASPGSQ
inactive: [1] -0.013 | crizotinib -0.018 | [2] 0.125 | [3] 0.012 | duvelisib 0.027 | gandotinib -0.078 | tozasertib 0.084 | [4] -0.01 | doramapimod 0.01 | ispinesib -0.002 | bafetinib -0.024 | [5] 0.022 | nilotinib 0.003 | [6] -0.031 | dasatinib -0.02 | [7] -0.008 | [8] 0.003 | [9] 0.02 | tipifarnib 0.01 | mubritinib 0.043

PRKAG1 isoform 3 (UniProt P54619)
Sequence of UniProt P54619 (P54619 whole entry, looked up): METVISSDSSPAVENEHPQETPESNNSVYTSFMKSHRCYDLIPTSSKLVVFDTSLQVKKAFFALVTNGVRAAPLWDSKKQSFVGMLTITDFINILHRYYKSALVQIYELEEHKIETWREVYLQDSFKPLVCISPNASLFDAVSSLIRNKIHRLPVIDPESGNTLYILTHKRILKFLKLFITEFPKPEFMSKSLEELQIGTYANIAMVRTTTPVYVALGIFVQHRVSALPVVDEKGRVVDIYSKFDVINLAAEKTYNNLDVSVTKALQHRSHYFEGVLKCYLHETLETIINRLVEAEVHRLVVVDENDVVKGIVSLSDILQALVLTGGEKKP
inactive: [1] -0.01 | crizotinib -0.114 | [2] 0.006 | [3] -0.023 | duvelisib 0.035 | gandotinib -0.249 | tozasertib -0.032 | [4] 0.004 | doramapimod -0.003 | ispinesib -0.018 | bafetinib -0.098 | [5] 0.001 | nilotinib -0.079 | [6] -0.189 | dasatinib -0.056 | [7] -0.01 | [8] 0.001 | [9] 0.022 | tipifarnib 0.007 | mubritinib -0.052

PRKAA1 isoform 2 (UniProt Q13131)
inactive: [1] 0 | crizotinib -0.156 | [2] -0.007 | [3] -0.011 | duvelisib 0.055 | tozasertib -0.044 | [4] -0.036 | doramapimod -0.019 | ispinesib -0.003 | bafetinib -0.096 | [5] 0.035 | nilotinib -0.029 | dasatinib -0.069 | [7] -0.011 | [8] 0.082 | [9] 0.028 | tipifarnib -0.012 | mubritinib -0.012
active: gandotinib -0.235 | [6] -0.206

QKI (UniProt Q96PU8)
Sequence of UniProt Q96PU8 (Q96PU8 whole entry, looked up): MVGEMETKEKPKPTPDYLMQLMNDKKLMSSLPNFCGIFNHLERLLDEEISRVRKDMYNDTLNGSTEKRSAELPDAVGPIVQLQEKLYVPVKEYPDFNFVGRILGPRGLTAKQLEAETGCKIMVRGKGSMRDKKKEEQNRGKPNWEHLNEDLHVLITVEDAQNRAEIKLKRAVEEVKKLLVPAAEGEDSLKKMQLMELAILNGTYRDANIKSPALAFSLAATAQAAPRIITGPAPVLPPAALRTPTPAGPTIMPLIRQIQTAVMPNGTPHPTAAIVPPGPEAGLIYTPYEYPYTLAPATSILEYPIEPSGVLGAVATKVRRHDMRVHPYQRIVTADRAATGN
inactive: [1] -0.057 | crizotinib 0.075 | [2] 0.046 | [3] -0.079 | duvelisib 0.032 | gandotinib -0.093 | tozasertib 0.027 | [4] 0.034 | doramapimod 0 | ispinesib -0.034 | bafetinib -0.001 | [5] 0.058 | nilotinib -0.015 | [6] -0.105 | dasatinib -0.029 | [7] -0.093 | [8] -0.007 | [9] -0.036 | tipifarnib -0.015 | mubritinib 0.003

POMK (UniProt Q9H5K3)
Sequence of UniProt Q9H5K3 (Q9H5K3 whole entry, looked up): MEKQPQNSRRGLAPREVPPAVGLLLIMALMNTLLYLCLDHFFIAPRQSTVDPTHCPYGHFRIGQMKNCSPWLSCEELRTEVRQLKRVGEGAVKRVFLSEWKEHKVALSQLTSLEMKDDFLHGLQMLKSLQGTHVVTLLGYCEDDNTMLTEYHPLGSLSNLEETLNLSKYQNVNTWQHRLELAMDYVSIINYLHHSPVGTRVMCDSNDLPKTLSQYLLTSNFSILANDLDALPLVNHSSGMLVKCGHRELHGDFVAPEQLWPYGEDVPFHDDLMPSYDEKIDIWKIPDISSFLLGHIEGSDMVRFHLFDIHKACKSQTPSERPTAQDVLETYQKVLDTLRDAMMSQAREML
inactive: [1] -0.013 | crizotinib -0.044 | [2] -0.034 | [3] 0.086 | duvelisib 0.062 | gandotinib 0.027 | tozasertib 0.024 | [4] 0.092 | doramapimod 0.108 | ispinesib -0.203 | bafetinib -0.057 | [5] 0.067 | nilotinib -0.032 | [6] -0.029 | dasatinib -0.05 | [7] 0.016 | [8] 0 | [9] 0.034 | tipifarnib -0.044 | mubritinib -0.126

PRKAR2A (UniProt P13861)
Sequence of UniProt P13861 (P13861 whole entry, looked up): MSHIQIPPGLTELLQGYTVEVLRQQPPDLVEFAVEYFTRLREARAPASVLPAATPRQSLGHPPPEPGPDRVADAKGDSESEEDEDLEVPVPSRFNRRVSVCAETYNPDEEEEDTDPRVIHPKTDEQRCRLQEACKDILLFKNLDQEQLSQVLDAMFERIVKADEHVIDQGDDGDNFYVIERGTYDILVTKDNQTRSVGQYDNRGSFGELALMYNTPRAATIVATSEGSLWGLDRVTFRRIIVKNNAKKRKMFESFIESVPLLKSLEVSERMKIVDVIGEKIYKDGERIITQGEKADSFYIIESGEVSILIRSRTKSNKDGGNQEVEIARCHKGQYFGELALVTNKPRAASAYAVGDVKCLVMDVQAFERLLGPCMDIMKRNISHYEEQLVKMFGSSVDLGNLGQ
active: [6] -0.606
inactive: [1] 0.046 | crizotinib -0.038 | [2] 0.089 | [3] -0.159 | duvelisib 0.069 | gandotinib -0.02 | tozasertib 0.04 | [4] 0.023 | doramapimod 0.03 | ispinesib -0.056 | bafetinib 0.029 | [5] 0.007 | nilotinib 0.139 | dasatinib -0.055 | [7] -0.026 | [8] 0.07 | [9] 0.102 | tipifarnib 0.004 | mubritinib 0.042

PELP1 (UniProt Q8IZL8)
inactive: [1] -0.006 | crizotinib -0.012 | [2] -0.107 | [3] -0.024 | duvelisib -0.055 | gandotinib -0.282 | tozasertib -0.012 | [4] 0.111 | doramapimod 0.019 | ispinesib 0.004 | bafetinib 0.005 | [5] -0.115 | nilotinib -0.007 | [6] 0.007 | dasatinib 0.004 | [7] -0.047 | [8] 0.064 | [9] -0.034 | tipifarnib 0.063 | mubritinib -0.009

PRMT8 (UniProt Q9NR22)
Sequence of UniProt Q9NR22 (Q9NR22 whole entry, looked up): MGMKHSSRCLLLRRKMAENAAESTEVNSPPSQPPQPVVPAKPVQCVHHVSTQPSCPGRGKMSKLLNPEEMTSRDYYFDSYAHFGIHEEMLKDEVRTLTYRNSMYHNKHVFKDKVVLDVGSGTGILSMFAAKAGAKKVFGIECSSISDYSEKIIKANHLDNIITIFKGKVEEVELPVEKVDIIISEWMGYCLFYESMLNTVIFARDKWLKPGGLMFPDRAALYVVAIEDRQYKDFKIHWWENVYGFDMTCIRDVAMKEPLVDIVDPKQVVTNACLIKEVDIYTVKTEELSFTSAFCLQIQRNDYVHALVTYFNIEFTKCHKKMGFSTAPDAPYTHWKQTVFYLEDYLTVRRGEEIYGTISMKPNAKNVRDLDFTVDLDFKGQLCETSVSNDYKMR
inactive: [1] -0.046 | crizotinib -0.03 | [2] -0.043 | [3] 0.024 | duvelisib 0.012 | gandotinib -0.047 | tozasertib -0.024 | [4] 0.045 | doramapimod -0.021 | ispinesib 0.13 | bafetinib 0.002 | [5] 0.032 | nilotinib -0.036 | [6] 0.048 | dasatinib -0.064 | [7] 0.02 | [8] 0.064 | [9] -0.066 | tipifarnib -0.136 | mubritinib 0.035

POM121 (UniProt Q96HA1)
inactive: [1] 0.024 | crizotinib -0.139 | [2] -0.016 | [3] 0.084 | duvelisib -0.022 | gandotinib -0.043 | tozasertib 0.014 | [4] 0.008 | doramapimod 0.134 | bafetinib -0.114 | [5] 0.012 | nilotinib 0.135 | [6] 0 | dasatinib -0.051 | [7] -0.177 | [8] -0.081 | [9] -0.063 | tipifarnib 0.021
active: ispinesib -0.307

PPID (UniProt Q08752)
inactive: [1] 0.055 | crizotinib -0.102 | [2] 0.046 | [3] 0.071 | duvelisib -0.024 | gandotinib -0.145 | tozasertib 0.043 | [4] 0.088 | doramapimod 0.007 | ispinesib -0.08 | bafetinib 0.015 | [5] 0.075 | nilotinib -0.113 | [6] -0.13 | dasatinib -0.206 | [7] 0.062 | [8] 0.023 | [9] 0.076 | tipifarnib -0.148 | mubritinib -0.005

PIGT (UniProt Q969N2)
inactive: [1] 0.033 | crizotinib 0.023 | [2] -0.017 | [3] 0.005 | duvelisib -0.045 | gandotinib -0.029 | tozasertib 0.029 | [4] 0.047 | doramapimod 0.036 | ispinesib 0 | bafetinib -0.042 | [5] 0 | nilotinib -0.029 | [6] 0.046 | dasatinib -0.031 | [7] -0.028 | [8] -0.011 | [9] 0.003 | tipifarnib -0.029 | mubritinib -0.037

PDSS2 (UniProt Q86YH6)
Sequence of UniProt Q86YH6 (Q86YH6 whole entry, looked up): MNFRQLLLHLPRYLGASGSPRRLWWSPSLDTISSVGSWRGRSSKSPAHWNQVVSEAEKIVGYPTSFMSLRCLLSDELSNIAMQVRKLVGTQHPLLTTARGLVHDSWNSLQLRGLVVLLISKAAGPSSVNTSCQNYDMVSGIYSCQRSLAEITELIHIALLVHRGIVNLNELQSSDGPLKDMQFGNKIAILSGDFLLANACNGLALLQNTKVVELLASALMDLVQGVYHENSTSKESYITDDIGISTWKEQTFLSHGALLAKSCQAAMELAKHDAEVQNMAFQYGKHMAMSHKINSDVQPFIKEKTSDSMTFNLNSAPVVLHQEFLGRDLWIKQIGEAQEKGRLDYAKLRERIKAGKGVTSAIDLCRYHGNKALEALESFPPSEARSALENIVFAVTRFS
inactive: [1] -0.034 | crizotinib 0.078 | [2] 0.075 | [3] -0.058 | duvelisib -0.083 | gandotinib 0.098 | tozasertib -0.118 | [4] 0.149 | doramapimod 0.049 | ispinesib -0.031 | bafetinib 0.077 | [5] 0.048 | nilotinib 0.029 | [6] 0.163 | dasatinib 0.06 | [7] -0.154 | [8] 0.052 | [9] 0.02 | tipifarnib -0.095

PARN (UniProt O95453)
Sequence of UniProt O95453 (O95453 whole entry, looked up): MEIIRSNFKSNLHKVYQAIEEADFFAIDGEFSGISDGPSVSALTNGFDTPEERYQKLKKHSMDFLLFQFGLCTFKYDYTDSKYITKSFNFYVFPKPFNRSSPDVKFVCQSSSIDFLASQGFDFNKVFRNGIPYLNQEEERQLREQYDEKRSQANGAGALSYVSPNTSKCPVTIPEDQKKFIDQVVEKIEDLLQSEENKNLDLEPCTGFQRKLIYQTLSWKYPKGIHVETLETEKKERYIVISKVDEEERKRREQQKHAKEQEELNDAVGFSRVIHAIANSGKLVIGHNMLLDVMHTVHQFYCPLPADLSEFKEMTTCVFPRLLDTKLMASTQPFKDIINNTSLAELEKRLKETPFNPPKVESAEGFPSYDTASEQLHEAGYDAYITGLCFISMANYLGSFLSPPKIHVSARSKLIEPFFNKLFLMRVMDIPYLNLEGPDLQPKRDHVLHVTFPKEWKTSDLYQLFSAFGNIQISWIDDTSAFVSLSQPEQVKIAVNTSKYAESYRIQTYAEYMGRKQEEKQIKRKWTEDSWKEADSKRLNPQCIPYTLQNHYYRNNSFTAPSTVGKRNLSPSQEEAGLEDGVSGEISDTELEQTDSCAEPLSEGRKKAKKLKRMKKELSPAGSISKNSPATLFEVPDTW
inactive: [1] 0.028 | crizotinib -0.095 | [2] 0.125 | [3] -0.025 | duvelisib 0.048 | gandotinib -0.127 | tozasertib 0.024 | [4] 0.069 | doramapimod -0.037 | ispinesib -0.021 | bafetinib -0.104 | [5] 0.019 | nilotinib -0.018 | [6] -0.073 | dasatinib -0.182 | [7] -0.011 | [8] -0.003 | [9] 0.018 | tipifarnib -0.01 | mubritinib 0.076

Source: the supplement of paper PMC10849652
